Screening data deposited in PubChem by National Center for Advancing Translational Sciences (NCATS).
Rows were chosen to be rich in hits. Some 1.4% of all compounds tested hit in one or more screens of this group.
AmpC inh detg – qHTS Inhibitors of AmpC Beta-Lactamase (assay with detergent); P00811; AmpC hydrolysis of nitrocefin, absorbance 480 nm, 0.01% Triton; Potency, µM (series often up to 114 µM), without a hit: at the highest dose activity change, negative = inhibition, hits mostly inhibitors; 370,000 compounds, 0.041% hits; AID 485294, 2010;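 also: 0% = no-compound wells and -100% = no-enzyme wells; nearly all actives have a fitted effect of over 25% in size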
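AmpC (5.3 nM in the dispensed reagent) in 20 mM phosphate pH 7.0 with 0.01% (detergent screen) or 0.0001% Triton X-100 was preincubated with compounds for 15 min at room temperature. Nitrocefin was then added from an 800 uM solution, and hydrolysis was followed at 480 nm.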
AmpC inh no detg – qHTS Inhibitors of AmpC Beta-Lactamase (assay without detergent); 330,000 compounds, 0.52% hits; AmpC nitrocefin hydrolysis, absorbance 480 nm, 0.0001% Triton; Potency, µM (doses to about 57.1 µM), without a hit: at the top dose activity change, negative = inhibition, usual class: inhibitors;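 also: plate controls were no compound for no effect and no enzyme for full effect; nearly all actives have a fitted effect of over 20% in size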
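AmpC (5.3 nM in the dispensed reagent) in 20 mM phosphate pH 7.0 with 0.01% (detergent screen) or 0.0001% Triton X-100 was preincubated with compounds for 15 min at room temperature. Nitrocefin was then added from an 800 uM solution, and hydrolysis was followed at 480 nm.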
RE007 growth inh – qHTS Assay for Inhibitors of the HIV-1 protein Vpr; Potency, µM (highest dose often 92.2 µM), inactives show top-dose activity change, negative = less growth, most hits filed as inhibitors; AID 651644, 2012; S. pombe RE007 Vpr strain, BacTiter-Glo ATP luminescence, 24 h; 360,000 compounds, 0.21% hits; active = well fitted falling curve with a large enough effect; inconclusive = small, poorly fitted or top-dose-only effect; inactive = no such curve, though single readings can be large or run the other way; also: nearly all actives have a fitted effect of over 50% in size
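Fission yeast RE007 carrying one integrated HIV-1 vpr copy, seeded at OD 0.01 in PMG+AL medium with 23 nL pinned compound. Grown 24 h at 30 degrees; viability read by BacTiter-Glo luminescence after 5 min.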
LmPK inhibitor – qHTS Assay for Inhibitors of Leishmania Mexicana Pyruvate Kinase (LmPK); purified LmPK, Kinase-Glo ATP luminescence, 1 h; Potency, µM (doses to about 57.5 µM), for inactives: at the top dose activity change, negative = inhibition, actives largely listed as inhibitors; Q27686; 290,000 compounds, 0.37% hits
Target sequence (Q27686 whole entry, looked up): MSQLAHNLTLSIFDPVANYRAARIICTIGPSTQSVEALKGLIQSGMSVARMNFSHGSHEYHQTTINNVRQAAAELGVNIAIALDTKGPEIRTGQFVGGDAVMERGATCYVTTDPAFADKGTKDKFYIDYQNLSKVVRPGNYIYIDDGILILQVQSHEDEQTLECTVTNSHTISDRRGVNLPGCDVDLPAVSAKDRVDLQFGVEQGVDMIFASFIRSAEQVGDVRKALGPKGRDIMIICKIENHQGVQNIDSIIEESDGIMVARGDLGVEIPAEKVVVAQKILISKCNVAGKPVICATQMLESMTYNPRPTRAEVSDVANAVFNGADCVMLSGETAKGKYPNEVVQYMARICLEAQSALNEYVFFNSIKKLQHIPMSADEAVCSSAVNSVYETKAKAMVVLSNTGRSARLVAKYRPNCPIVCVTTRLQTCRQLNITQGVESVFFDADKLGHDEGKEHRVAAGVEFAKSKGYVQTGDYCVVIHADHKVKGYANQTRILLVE
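Purified LmPK (0.1 nM) converted ADP (0.1 mM) to ATP with PEP (0.5 mM) in imidazole buffer pH 7.2 with KCl and MgCl2, 1 h at room temperature. ATP was read by Kinase-Glo luminescence; data normalized to uninhibited and no-enzyme controls.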
TbPYK inhibitor – qHTS of Trypanosoma Brucei Inhibitors; pyruvate kinase (Trypanosoma brucei), Q57TT1; TbPYK enzyme, Kinase-Glo Plus ATP luminescence, 45 min; Potency, µM (titrated, usually from 76.8 µM), for inactives: at the top dose activity, negative = inhibition, most hits filed as inhibitors; 410,000 compounds, 0.12% hits; AID 624173, 2012; also: nearly all actives have a fitted effect of over 50% in size
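Luminescent Kinase-Glo Plus end-point after 45 min room-temperature reaction of T. brucei pyruvate kinase started with 130 uM ADP (final). Buffer TEA 50 mM pH 7.2 with KCl, MgCl2, BSA, Tween-20; titration-based qHTS with fitted concentration-effect curves.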
Giardia FBPA inh-1 – qHTS Assay for Inhibitors of Fructose-1,6-bisphosphate Aldolase from Giardia Lamblia; A8B2U2; purified Giardia FBPA; Potency, µM (highest dose often 59.6 µM), for the others: at the highest dose activity, negative = inhibition, hits mostly inhibitors; 290,000 compounds, 0.71% hits; AID 2451, 2010; also: nearly all actives have a fitted effect of over 55% in size
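40 nM FBPA preincubated 10 min at RT with compound (up to 57.5 uM final), then substrate plus GAPDH/TPI/NAD/arsenate coupling and diaphorase/resazurin added. Fluorescence read after 20 min at RT, 525/598 nm.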
Giardia growth – qHTS Assay for Inhibitors of Fructose-1,6-bisphosphate Aldolase from Giardia Lamblia: Giardia lamblia growth inhibition. Potency, µM (top dose mostly 57.5 µM), inactives show top-dose activity change, negative = inhibition, usual class: inhibitors. 1,500 compounds, 5% hits. shares compounds with Giardia FBPA inh-1. Giardia lamblia trophozoite growth inhibition;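 also: trophozoites exposed to compound for 48 h at 37 °C; nearly all actives have a fitted effect of over 70% in size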
Mammalian tox – qHTS Assay for Inhibitors of Fructose-1,6-bisphosphate Aldolase from Giardia Lamblia: Mammalian cellular toxicity; Potency, µM (titrated, usually from 57.5 µM), without a hit: at the highest dose viability change, negative = toxicity, usual class: inhibitors; 1,500 compounds, 4% hits; mammalian cell viability counter-screen, qHTS; shares compounds with Giardia FBPA inh-1; AID 2786, 2010;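 also: Chinese hamster ovary cells used as mammalian cytotoxicity surrogate; viability measured as cellular ATP by luminescence; compound exposure lasted 48 h before reading; nearly all actives have a fitted effect of over 60% in size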
Giardia FBPA inh-2 – qHTS Assay for Inhibitors of Fructose-1,6-bisphosphate Aldolase from Giardia Lamblia: Primary screen confirmation; shares compounds with Giardia FBPA inh-1; purified Giardia aldolase enzyme activity, qHTS; Potency, µM (highest dose often 57.5 µM), for inactives: top-dose activity change, negative = inhibition, actives largely listed as inhibitors; 1,500 compounds, 5% hits; also: nearly all actives have a fitted effect of over 45% in size
Rabbit FBPA inh – qHTS Assay for Inhibitors of Fructose-1,6-bisphosphate Aldolase from Giardia Lamblia: Rabbit FBPA Selectivity; shares compounds with Giardia FBPA inh-1; 1,500 compounds, 4% hits; Rabbit muscle FBPA enzyme inhibition, selectivity counter-screen; Potency, µM (series often up to 57.5 µM), inactives show top-dose activity, negative = inhibition, usual class: inhibitors; AID 2794, 2010; also: nearly all actives have a fitted effect of over 60% in size
GAPDH counter – qHTS Assay for Inhibitors of Fructose-1,6-bisphosphate Aldolase from Giardia Lamblia: Coupling assay counterscreen confirmation | shares compounds with Giardia FBPA inh-1 | GAPDH coupling enzyme counterscreen, biochemical, qHTS | Potency, µM (highest dose often 57.5 µM), without a hit: top-dose activity change, negative = inhibition, usual class: inhibitors | 1,500 compounds, 6% hits | AID 2795, 2010; also: nearly all actives have a fitted effect of over 55% in size
Active calls of the source: *; ? = inconclusive; · = not tested or not shown; [ ] = remark or other dose. Unless noted, calls follow the shape of the dose curve; as a rule, active = well fitted curve in the direction sought with a large enough effect; inconclusive = small, poorly fitted or top-dose-only effect, or another doubt; inactive = no such curve, though single readings can be large; an effect the other way counts as inactive or inconclusive. Unless noted, % is scaled to controls: 0 for no effect and ±100 for the full control effect; potency is read from the fitted curve at half-maximal effect.

SMILES	AmpC inh detg	AmpC inh no detg	RE007 growth inh	LmPK inhibitor	TbPYK inhibitor	Giardia FBPA inh-1	Giardia growth	Mammalian tox	Giardia FBPA inh-2	Rabbit FBPA inh	GAPDH counter
Cc1ccc(-n2ncc3c(NCCCN4CCOCC4)ncnc32)cc1C	8%	·	·	·	0%	·	·	·	·	·	·
CSc1ccc(CN(C)CCc2ccccn2)cc1	-4%	-2%	-5%	-7%	9%	14µM*	-9%[10.4 µM]	3%	1%	0%	5%
CCCCN1CC(c2nc3ccccc3n2CCCCOc2cccc(C)c2C)CC1=O (stereo not drawn)	28%	·	·	·	0%	·	·	·	·	·	·
NC(=O)c1ccsc1NC(=O)CSc1ccccc1F	-4%	-45%	-9%	0%	1%	-4%	·	·	·	·	·
COc1ccc(N2CCN(C(=O)Cc3c(C(=O)O)c(C)cn3C)CC2)cc1	3%	·	·	·	0%	·	·	·	·	·	·
O=C1CS/C(=N/N=C\c2ccn[nH]2)N1	-12%	-8%	-1%	2%	-7%	18µM*	?	-1%	3%	6%	12%
CC(=O)Nc1sc(N/N=C/c2ccc(O)cc2)nc1-c1ccc(C)cc1	-2%	-42%	20%	18%	-3%	-29%	·	·	·	·	·
COc1ccc(C)cc1NC(=O)c1cc2ccccn2n1	1%	·	·	·	-1%	·	·	·	·	·	·
Cc1ccc(NC(=O)CN2C(=O)C(c3ccc(C)cc3)=NC23CCCCCC3)cc1	-3%	·	·	·	2%	·	·	·	·	·	·
COc1cc(OC)cc(C(=O)NC(=S)Nc2nnn(C)n2)c1	-2%	-23%	-6%	-9%	-6%	3.5µM*	-18%[38.3 µM]	-5%	3%	9%	10%
Cc1ccc(C)c(/C=N/Nc2nc3ccccc3c(=O)n2O)c1	0%	-20%	11%	3%	?	16µM*	?	-6%	-20%	-11%	-15%
NC(N)=NS(=O)(=O)c1ccc(NC(=S)NC(=O)c2ccc(Br)cc2)cc1	?	-35%	8%	6%	1%	-14%	·	·	·	·	·
CCc1nnc(N/N=C\c2ccc(OC(C)=O)c(OC)c2)n1N	1%	-10%	-13%	-2%	-7%	16µM*	-3%[38.3 µM]	-28%	3.7µM*	5.2µM*	5.8µM*
